# In PubChem BioAssay AID1851 (National Center for Advancing Translational Sciences (NCATS), 2009):
# Values joined by “and” are separate entries in the source; they are usually repeats but may differ in a detail not shown here. Equal values may be shown once. The whole screen tested about 16,000 compounds, of which about 2,600 (16%) were called active. About 20% were inconclusive and are not listed. Calls follow the shape of the dose curve; as a rule, active = well fitted curve in the direction sought with a large enough effect; inconclusive = small, poorly fitted or top-dose-only effect, or effect the other way; inactive = no such curve, though single readings can be large or run the other way. What follows is part of a selection rich in actives, with near analogues and random picks from the rest.
# Target: Cytochrome P450 2D6 (Homo sapiens) (UniProt P10635)
# Sequence (P10635 whole entry, looked up): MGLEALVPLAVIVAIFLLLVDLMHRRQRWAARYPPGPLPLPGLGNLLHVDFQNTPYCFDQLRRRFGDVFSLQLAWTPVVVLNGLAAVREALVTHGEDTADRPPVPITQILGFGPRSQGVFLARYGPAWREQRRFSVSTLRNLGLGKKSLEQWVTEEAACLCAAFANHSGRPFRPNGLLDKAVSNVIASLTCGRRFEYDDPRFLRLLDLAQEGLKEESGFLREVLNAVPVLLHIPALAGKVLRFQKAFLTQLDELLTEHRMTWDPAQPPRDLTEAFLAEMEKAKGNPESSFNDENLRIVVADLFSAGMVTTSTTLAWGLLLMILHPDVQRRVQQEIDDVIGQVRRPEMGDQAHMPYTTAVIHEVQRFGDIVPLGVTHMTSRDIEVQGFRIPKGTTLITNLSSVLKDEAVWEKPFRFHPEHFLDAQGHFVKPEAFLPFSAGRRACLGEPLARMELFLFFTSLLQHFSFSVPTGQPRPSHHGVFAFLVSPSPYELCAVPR
# Assay: Cytochrome panel assay with activity outcomes
# Conditions: recombinant CYP, pro-luciferin dealkylation, luminescence, p450-cyp2d6; series mostly up to 57.1 µM
# % is scaled to controls: 0 for no effect and ±100 for the full control effect.
SMILES,"activity, negative = inhibition",AC50
CN(C)C(=O)Oc1cccc([N+](C)(C)C)c1,-2.57% [at 25.6 µM] (inactive),–
COc1cc(C[C@H](C)N)c(OC)cc1I,–,25.1 µM (active)
Clc1cncc(N2CCNCC2)n1,–,inactive
NCCc1ccc(S(=O)(=O)O)cc1[N+](=O)[O-],-0.422% [at 11.4 µM] (inactive),–
CC(=O)[C@@H]1CC[C@H]2[C@H]3CC[C@H]4C[C@@H](O)CC[C@]4(C)[C@@H]3CC[C@]12C,–,inactive
CC(C)(C)NC[C@H](O)c1cc(Cl)c(N)c(Cl)c1,-17.1% [at 25.6 µM] (inactive),–
NC[C@@H](CC(=O)O)c1ccc(Cl)cc1,–,inactive
Cc1ncc([N+](=O)[O-])n1CCN=[N+]=[N-],0.431% [at 11.4 µM] (inactive),–
CCCN(CCC)CCc1cccc2c1CC(=O)N2,–,3.16 µM (active)
CCCCC/C=C\C/C=C\C/C=C\C/C=C\CCCC(=O)Nc1ccc(O)cc1,–,inactive
N[C@@H](Cn1oc(=O)[nH]c1=O)C(=O)O,–,inactive
NCCc1c[nH]c2ccc(C(N)=O)cc12,–,inactive
N#Cc1ccc(CN2CCCC3(CCN(C(=O)Oc4ccccc4)CC3)C2)cc1,–,inactive
O=C(O)c1cc[c]([Hg][S]c2ncnc3nc[nH]c23)cc1,–,1 µM (active)
Cc1nc(-c2ccc(-c3ccc(C(=O)N4CCc5cc6c(cc54)C4(CCN(C)CC4)CO6)cc3)c(C)c2)no1,–,31.6 µM (active)
O=C(Nc1ccccc1)N1CC2(CCN(C(=O)Oc3ccccc3)CC2)C1,–,inactive
C[C@H](N)[C@H](O)c1ccc(O)c(O)c1,–,inactive
Cc1oc(-c2ccccc2F)nc1CS(=O)CC(=O)N1CCC2(CC1)OCCO2 (stereo unspecified),–,inactive
C/C(=C\C=C/[C@@H](C)C(=O)O)[C@H]1CN[C@H](C(=O)O)[C@@H]1CC(=O)O,–,inactive
NS(=O)(=O)c1ccc(-c2ccc([As](=O)(O)O)cc2)cc1,16.2% [at 11.4 µM] (inactive),–
O=C(O)CNC(=O)[C@@H](CS)Cc1ccccc1,–,inactive
CN1C(=O)CCS(=O)(=O)[C@@H]1c1ccc(Cl)cc1,–,inactive

SMILES,"activity, negative = inhibition",AC50
CCCCc1nc2ccccc2c(=O)n1-c1ccc(Cl)cc1[N+](=O)[O-],–,inactive
C=CCN1C[C@H](C)N([C@H](c2ccc(C(=O)N(CC)CC)cc2)c2cccc(OC)c2)C[C@H]1C,–,1.58 µM (active)
NCCc1ccc(S(=O)(=O)F)cc1,–,39.8 µM (active)
O=C(/C=C\c1ccc(Cl)cc1)N[C@@]12CCC(=O)[C@@H]3Oc4c(O)ccc5c4[C@@]31CCN(CC1CC1)[C@@H]2C5,–,5.01 µM (active)
N[C@@]1(C(=O)O)CC[C@H](C(=O)O)C1,–,inactive
CN1CCc2nc3ccc(F)cc3c(C(N)=O)c2C1,–,inactive
c1ccc2sc(C3(N4CCCCC4)CCCCC3)cc2c1,–,12.6 µM (active) and 3.16 µM (active)
C[C@@H]1[C@@H](C)N1C[C@H](O)Cn1ccnc1[N+](=O)[O-] (stereo partly specified),4.54% [at 11.4 µM] (inactive),–
CCN(CC)CCn1ncc2c(N)ncnc21,4.3% [at 11.4 µM] (inactive),–
c1ccc(CN2CCN(Cc3ccc4c(c3)OCCO4)CC2)cc1,–,12.6 µM (active)
O=C(O)[C@@H](O)[C@@H](O)[C@@H]1[O][Sb][O][C@@H]1CO,12.5% [at 11.4 µM] (inactive),–
C[C@@H](Cc1ccc(OCC(=O)O)cc1)NC[C@H](O)c1cccc(Cl)c1,–,25.1 µM (active)
O=[N+]([O-])c1ccc2nc(N3CCNCC3)ccc2c1,–,inactive
COc1ccc2[nH]c3c(c2c1)CCN=C3C,–,0.631 µM (active)
Cc1cc(C)cc(C(=O)OC2C[C@H]3CC[C@@H](C2)N3C)c1 (stereo partly specified),–,0.251 µM (active)
COC(=O)C(O)(c1c(C)[nH]c2ccccc12)C(F)(F)F (stereo unspecified),–,inactive
CN1CCc2cc3c(cc2[C@@H]1O)OCO3,–,7.94 µM (active)
CC[C@@]1(O)C(=O)OCc2c1cc1n(c2=O)Cc2cc3c(NC(=O)CN)cccc3nc2-1,3.66% [at 11.4 µM] (inactive),–
CN(C)Cc1c[nH]c2ccccc12,–,0.158 µM (active)
O=C(C1CC(=O)N(C2CCCC2)C1)N1CCC2(CC1)OCCO2 (stereo unspecified),–,inactive
CCNC(=S)NC1CC2CCCC(C1)N2Cc1ccco1 (stereo unspecified),–,2 µM (active)
CN1CCN(c2ncc3ncc(=O)n(C)c3n2)CC1,–,inactive

SMILES,"activity, negative = inhibition",AC50
CN1CCc2nc3sc(C(=O)NC(C)(C)C)c(N)c3cc2C1,–,inactive
Cc1ncsc1CCCl,–,12.6 µM (active)
Cn1c(O)c(C(=N)COc2ccccc2)c(=O)n(C)c1=O,–,inactive
C[C@@H]1O[C@H](C[N+](C)(C)C)CS1,–,inactive
CC(C)CN1CC[C@@]2(CCCN(C(=O)Oc3ccccc3)C2)C1,–,6.31 µM (active)
N[C@@H](CCCCP(=O)(O)O)C(=O)O,–,inactive
C[N+]1(C)C2CC[C@H]1CC(OC(=O)[C@@H](CO)c1ccccc1)C2 (stereo partly specified),12% [at 11.4 µM] (inactive),–
COCCNC(=S)N1C2CCC1CC(NC(=O)NC13CC4CC(CC(C4)C1)C3)C2 (stereo unspecified),–,inactive
CNC[C@H](O)c1ccc(OC(=O)C(C)(C)C)c(OC(=O)C(C)(C)C)c1,–,inactive
CCN1C[C@]2(C)CC[C@@H](O)[C@]34[C@@H]5CC6[C@@H](OC)C[C@@](O)([C@H]5[C@@H]6O)[C@@H](C[C@@H]23)[C@H]14,–,inactive
CC(N)Cc1ccccc1Sc1ccc(O)cc1 (stereo unspecified),–,10 µM (active)
CC(C)C[C@H]1C(=O)N2CCC[C@@H]2[C@@]2(O)O[C@](NC(=O)[C@@H]3C=C4c5cccc6[nH]cc(c56)C[C@@H]4N(C)C3)(C(C)C)C(=O)N12,–,inactive
C[N+]1(C)CCN(c2ccccc2)CC1,–,inactive
N[C@@H](CSC1c2ccccc2-c2ccccc21)C(=O)O,-14.3% [at 11.4 µM] (inactive),–
CCCCCC[C@H]1C(=O)O[C@H](C)[C@H](NC(=O)c2cccc(NC=O)c2O)C(=O)O[C@@H](C)[C@H]1OC(=O)CC(C)C,–,inactive
COc1cc(C=C(C#N)C#N)cc(O)c1O,–,inactive
CN1[C@H]2CC(=O)C[C@@H]1[C@@H](O)C2,–,inactive
C[C@H]1CC[C@@]2(NC1)O[C@@H]1C[C@H]3[C@@H]4CC[C@@H]5C[C@@H](O)CC[C@@]5(C)[C@@H]4CC[C@]3(C)[C@@H]1[C@@H]2C,–,inactive
O[C@@H]1[C@H](O)[C@H]2[C@@H](O)CCN2C[C@@H]1O,–,inactive
COc1ccc(CNC(=O)/C=C\c2ccc3[nH]cc(CCN(C)C)c3c2)cc1,–,inactive
CC1(C)CCC(C)(C)c2c1ccc(O)c2Cc1c(O)ccc2c1C(C)(C)CCC2(C)C,4.74% [at 11.4 µM] (inactive),–
CN1[C@@H]2CC[C@H]1CC(O[C@@H](c1ccccc1)c1ccc(Cl)cc1)C2 (stereo partly specified),–,1.26 µM (active) and 1.58 µM (active)

SMILES,"activity, negative = inhibition",AC50
N[C@H](Cc1ccc(N(CCCl)CCCl)cc1)C(=O)O,–,inactive
CC(=NCc1ccco1)c1c(O)n(-c2ccccc2)c(=O)[nH]c1=O,–,inactive
O=C(c1ccccc1F)c1cn(CC(=O)N2CCOCC2)c2ccccc12,–,inactive
Cc1cc(C)c(-n2c(O)c(C=NCCN3CCOCC3)c(=O)[nH]c2=O)c(C)c1,–,inactive
c1ccc(C2CC2)c(OCC2=NCCN2)c1,–,25.1 µM (active) and 5.01 µM (active)
O=C(COc1ccc2ccccc2c1)N1CCN(CC2CC3C=CC2C3)CC1 (stereo unspecified),–,5.01 µM (active)
C[C@@H]1O[C@@H](O[C@H]2C[C@@H](O)[C@@]3(CO)[C@H]4[C@H](O)C[C@]5(C)[C@@H](C6=CC(=O)OC6)CC[C@]5(O)[C@H]4CC[C@@]3(O)C2)[C@@H](O)[C@H](O)[C@H]1O,-4.25% [at 11.4 µM] (inactive),–
Clc1ccc([C@@H](OCCN2CCCCC2)c2ccccc2)cc1,–,0.0158 µM (active)
[N-]=[N+]=CC(=O)CC[C@H](N)C(=O)O,-11.2% [at 11.4 µM] (inactive),–
C[C@@]12CC[C@@H]3[C@H](CCC4=CC(=O)CC[C@]43C)[C@@H]1CC[C@@H]2C(=O)COS(=O)(=O)c1ccc(Br)cc1,3.29% [at 11.4 µM] (inactive),–
O=[N+]([O-])c1ccc(N2CCNCC2)cc1NC1CC1,–,inactive
C[C@](N)(CCP(=O)(O)O)C(=O)O,–,inactive
CCOC(=O)C1=C(C)OC(N)=C(C#N)C12C(=O)N(C)c1ccccc12 (stereo unspecified),–,inactive
c1ccc(CCN2CCCCCC2)nc1,-18.4% [at 11.4 µM] (inactive),–
C(#CCN1CCCC1)CN1CCCC1,–,inactive
c1ccc(C[C@@H](c2ccccc2)N2CCCCC2)cc1,–,2 µM (active)
COc1ccc2c(c1O)-c1c(OC)c(OC)cc3c1[C@H](C2)N(C)CC3,–,inactive
CCCCn1c(N)c(C(=O)NCc2cccs2)c2nc3ccccc3nc21,–,20 µM (active)
Cc1o[nH]c(=O)c1C[C@@H](N)C(=O)O,–,inactive
CP(=O)(O)CCCN,–,inactive
